Data reported in paper PMC7862700, “An all-to-all approach to the identification of sequence-specific readers for epigenetic DNA modifications on cytosine”.

Experiments:
Assay in all cases: DAPPL (digital affinity profiling via proximity ligation, sequencing); 10 mM Tris-HCl pH 7.5, 50 mM NaCl, 1 mM DTT, 4% glycerol, room temperature, 30 min; GST-TFs on glutathione beads, 16-mer random dsDNA library, 0.1% formaldehyde crosslink after washing; high values mean tight binding
FEV = target: T1, FEV (Homo sapiens, UniProt Q99581 1-238); conditions: protein: recombinant; tags: N-terminal GST; dsDNA, one strand shown
T1 sequence: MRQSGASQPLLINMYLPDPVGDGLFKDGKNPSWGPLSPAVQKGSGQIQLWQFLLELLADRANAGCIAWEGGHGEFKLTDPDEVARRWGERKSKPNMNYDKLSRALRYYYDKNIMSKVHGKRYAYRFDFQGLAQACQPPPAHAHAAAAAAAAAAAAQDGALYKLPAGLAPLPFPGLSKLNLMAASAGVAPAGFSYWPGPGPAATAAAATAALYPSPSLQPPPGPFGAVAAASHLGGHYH
How it was run: (§1)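 Binding signal is defined as a hexamer's read frequency for one factor over its frequency for the tag-only sample. To obtain reads, GST-fused human transcription factors were expressed in yeast, captured on glutathione beads, barcoded with DNA and pooled with that sample. Pools met 200 nmole of a 16-mer random double-stranded DNA library in Tris/NaCl/DTT/glycerol buffer for 30 min at room temperature before washing, 0.1% formaldehyde crosslinking, proximity ligation (BsaI/T4 ligase, 1 h, 37 °C), PCR and Illumina NextSeq500 sequencing.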

ETV5 = ETV5 (Homo sapiens, UniProt P41161 1-510); conditions: protein: recombinant; tags: N-terminal GST; dsDNA, one strand shown
Sequence of ETV5 (P41161 whole entry): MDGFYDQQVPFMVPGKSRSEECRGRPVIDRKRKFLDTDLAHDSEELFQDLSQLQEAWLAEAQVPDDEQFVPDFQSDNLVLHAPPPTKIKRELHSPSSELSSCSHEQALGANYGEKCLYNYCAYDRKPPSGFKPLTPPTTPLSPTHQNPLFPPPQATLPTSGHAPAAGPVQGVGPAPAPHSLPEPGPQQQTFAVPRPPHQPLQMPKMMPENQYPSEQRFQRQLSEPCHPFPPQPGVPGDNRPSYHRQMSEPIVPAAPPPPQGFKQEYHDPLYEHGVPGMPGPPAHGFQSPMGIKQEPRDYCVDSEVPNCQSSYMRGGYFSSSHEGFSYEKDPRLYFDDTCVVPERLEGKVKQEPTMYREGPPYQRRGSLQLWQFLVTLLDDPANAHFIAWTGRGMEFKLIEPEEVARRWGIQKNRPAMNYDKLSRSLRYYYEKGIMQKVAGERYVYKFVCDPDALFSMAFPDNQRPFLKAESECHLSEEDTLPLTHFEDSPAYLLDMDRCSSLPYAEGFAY
How it was run: as §1

HSF1 = HSF1 (Homo sapiens, UniProt Q00613 1-529); conditions: protein: recombinant; tags: N-terminal GST; chain copies: 3; dsDNA, one strand shown
Sequence of HSF1 (Q00613 whole entry): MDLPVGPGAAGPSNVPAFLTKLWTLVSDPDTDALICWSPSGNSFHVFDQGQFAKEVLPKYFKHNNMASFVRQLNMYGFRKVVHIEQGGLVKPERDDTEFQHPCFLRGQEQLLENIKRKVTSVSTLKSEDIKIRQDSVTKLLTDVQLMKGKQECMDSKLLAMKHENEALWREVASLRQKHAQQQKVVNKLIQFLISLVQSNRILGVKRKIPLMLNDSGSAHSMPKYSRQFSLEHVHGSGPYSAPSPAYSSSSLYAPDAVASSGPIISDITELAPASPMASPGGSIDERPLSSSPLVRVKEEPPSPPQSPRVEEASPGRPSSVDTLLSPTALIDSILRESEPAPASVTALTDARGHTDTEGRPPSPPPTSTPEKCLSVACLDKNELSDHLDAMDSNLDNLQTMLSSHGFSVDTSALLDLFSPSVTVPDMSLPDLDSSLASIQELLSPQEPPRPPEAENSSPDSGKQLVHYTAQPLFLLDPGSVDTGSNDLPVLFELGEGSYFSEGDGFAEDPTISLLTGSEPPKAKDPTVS
How it was run: as §1

SPIC = target: T2, SPIC (Homo sapiens, UniProt Q8N5J4 1-248); conditions: protein: recombinant; tags: N-terminal GST; dsDNA, one strand shown
T2 sequence: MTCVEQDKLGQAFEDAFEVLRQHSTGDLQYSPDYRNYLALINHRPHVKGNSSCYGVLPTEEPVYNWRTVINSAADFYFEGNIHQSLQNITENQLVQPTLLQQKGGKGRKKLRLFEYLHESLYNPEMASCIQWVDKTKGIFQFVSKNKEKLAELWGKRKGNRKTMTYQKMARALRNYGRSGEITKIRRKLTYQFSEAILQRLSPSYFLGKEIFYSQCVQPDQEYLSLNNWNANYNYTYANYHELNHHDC
How it was run: as §1

ELF4 = ELF4 (Homo sapiens, UniProt Q99607 1-663); conditions: protein: recombinant; tags: N-terminal GST; dsDNA, one strand shown
Sequence of ELF4 (Q99607 whole entry): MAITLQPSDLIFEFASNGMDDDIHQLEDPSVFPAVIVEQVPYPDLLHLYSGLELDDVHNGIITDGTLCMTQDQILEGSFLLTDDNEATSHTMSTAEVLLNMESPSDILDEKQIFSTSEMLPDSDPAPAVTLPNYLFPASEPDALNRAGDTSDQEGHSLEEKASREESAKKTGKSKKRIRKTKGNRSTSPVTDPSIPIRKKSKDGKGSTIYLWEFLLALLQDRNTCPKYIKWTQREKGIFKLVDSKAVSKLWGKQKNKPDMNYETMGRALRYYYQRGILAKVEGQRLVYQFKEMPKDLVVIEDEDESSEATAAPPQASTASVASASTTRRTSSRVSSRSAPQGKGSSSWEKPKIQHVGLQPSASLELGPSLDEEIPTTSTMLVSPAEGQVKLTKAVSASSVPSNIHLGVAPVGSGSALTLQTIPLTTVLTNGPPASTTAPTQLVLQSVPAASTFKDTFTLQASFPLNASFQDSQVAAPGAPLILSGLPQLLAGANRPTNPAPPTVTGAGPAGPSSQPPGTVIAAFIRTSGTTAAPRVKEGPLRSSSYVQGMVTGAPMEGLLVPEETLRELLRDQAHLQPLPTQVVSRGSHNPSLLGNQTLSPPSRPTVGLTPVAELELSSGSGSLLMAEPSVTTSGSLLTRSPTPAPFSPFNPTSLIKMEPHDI
How it was run: as §1

ELK4 = target: T3, ELK4 (Homo sapiens, UniProt P28324-2 1-405); conditions: protein: recombinant; tags: N-terminal GST; dsDNA, one strand shown
T3 sequence: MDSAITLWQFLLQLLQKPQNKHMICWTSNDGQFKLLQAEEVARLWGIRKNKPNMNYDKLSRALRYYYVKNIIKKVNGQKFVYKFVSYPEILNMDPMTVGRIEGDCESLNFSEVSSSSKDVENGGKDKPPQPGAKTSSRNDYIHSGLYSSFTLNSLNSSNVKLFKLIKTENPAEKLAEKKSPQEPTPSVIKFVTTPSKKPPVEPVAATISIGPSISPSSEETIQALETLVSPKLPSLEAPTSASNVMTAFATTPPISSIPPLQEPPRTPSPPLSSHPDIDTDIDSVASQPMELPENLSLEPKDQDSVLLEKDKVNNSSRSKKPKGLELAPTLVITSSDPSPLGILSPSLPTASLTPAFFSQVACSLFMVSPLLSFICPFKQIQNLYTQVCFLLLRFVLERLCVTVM
How it was run: as §1

ETV2 = target: T4, ETV2 (Homo sapiens, UniProt O00321 1-342); conditions: protein: recombinant; tags: N-terminal GST; dsDNA, one strand shown
T4 sequence: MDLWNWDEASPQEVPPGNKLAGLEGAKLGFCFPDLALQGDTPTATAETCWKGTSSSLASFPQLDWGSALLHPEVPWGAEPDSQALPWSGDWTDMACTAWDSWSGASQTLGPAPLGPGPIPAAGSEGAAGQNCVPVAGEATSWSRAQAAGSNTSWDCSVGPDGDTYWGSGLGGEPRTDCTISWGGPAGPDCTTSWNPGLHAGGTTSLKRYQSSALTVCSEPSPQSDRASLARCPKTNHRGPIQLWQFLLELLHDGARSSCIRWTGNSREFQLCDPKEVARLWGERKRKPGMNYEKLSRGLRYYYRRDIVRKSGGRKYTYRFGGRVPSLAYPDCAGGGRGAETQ
How it was run: as §1

ELF3 = target: T5, ELF3 (Homo sapiens, UniProt P78545 1-371); conditions: protein: recombinant; tags: N-terminal GST; dsDNA, one strand shown
T5 sequence: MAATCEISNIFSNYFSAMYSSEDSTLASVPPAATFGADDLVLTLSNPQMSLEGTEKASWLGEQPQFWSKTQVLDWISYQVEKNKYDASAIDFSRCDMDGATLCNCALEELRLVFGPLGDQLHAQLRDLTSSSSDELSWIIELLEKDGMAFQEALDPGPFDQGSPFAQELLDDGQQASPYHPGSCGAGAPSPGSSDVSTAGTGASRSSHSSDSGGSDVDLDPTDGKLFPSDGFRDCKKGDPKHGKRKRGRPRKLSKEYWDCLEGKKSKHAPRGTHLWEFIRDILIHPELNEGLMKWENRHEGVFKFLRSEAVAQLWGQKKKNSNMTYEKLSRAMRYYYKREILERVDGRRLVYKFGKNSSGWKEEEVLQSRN
How it was run: as §1

CRX = CRX (Homo sapiens, UniProt O43186 1-299); conditions: protein: recombinant; tags: N-terminal GST; dsDNA, one strand shown
Sequence of CRX (O43186 whole entry): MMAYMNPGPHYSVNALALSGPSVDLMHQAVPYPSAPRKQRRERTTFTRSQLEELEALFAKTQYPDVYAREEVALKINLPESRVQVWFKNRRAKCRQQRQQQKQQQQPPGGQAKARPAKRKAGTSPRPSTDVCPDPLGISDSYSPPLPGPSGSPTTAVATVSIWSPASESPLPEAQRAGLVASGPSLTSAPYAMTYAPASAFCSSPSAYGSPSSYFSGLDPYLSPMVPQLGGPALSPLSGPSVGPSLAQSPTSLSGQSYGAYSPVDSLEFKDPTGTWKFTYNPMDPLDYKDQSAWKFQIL
How it was run: as §1

ETV1 = ETV1 (Homo sapiens, UniProt P50549 1-477); conditions: protein: recombinant; tags: N-terminal GST; dsDNA, one strand shown
Sequence of ETV1 (P50549 whole entry): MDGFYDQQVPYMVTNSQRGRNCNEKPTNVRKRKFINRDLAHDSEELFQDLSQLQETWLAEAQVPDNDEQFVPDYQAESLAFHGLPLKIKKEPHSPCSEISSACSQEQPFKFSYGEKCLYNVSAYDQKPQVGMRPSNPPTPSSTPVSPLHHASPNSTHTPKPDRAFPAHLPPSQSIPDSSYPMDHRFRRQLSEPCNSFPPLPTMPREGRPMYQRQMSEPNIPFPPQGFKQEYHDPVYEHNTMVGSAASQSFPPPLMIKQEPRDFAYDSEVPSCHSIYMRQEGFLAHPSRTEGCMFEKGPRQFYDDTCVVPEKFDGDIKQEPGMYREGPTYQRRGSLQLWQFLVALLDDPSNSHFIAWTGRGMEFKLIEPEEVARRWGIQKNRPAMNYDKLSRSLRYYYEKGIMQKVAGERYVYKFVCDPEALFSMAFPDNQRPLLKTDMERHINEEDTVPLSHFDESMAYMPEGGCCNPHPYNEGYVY
How it was run: as §1

AAGATT
binding signal (FEV): 1.06 fold enrichment (6-mer frequency, TF over GST control) | binding signal (ETV5): 1.25 fold enrichment (6-mer frequency, TF over GST control) | binding signal (HSF1): 2.11 fold enrichment (6-mer frequency, TF over GST control) | binding signal (SPIC): 1.12 fold enrichment (6-mer frequency, TF over GST control) | binding signal (ELF4): 1.22 fold enrichment (6-mer frequency, TF over GST control) | binding signal (ELK4): 1.35 fold enrichment (6-mer frequency, TF over GST control) | binding signal (ETV2): 1.16 fold enrichment (6-mer frequency, TF over GST control) | binding signal (ELF3): 1.08 fold enrichment (6-mer frequency, TF over GST control) | binding signal (CRX): 2.4 fold enrichment (6-mer frequency, TF over GST control) | binding signal (ETV1): 1.18 fold enrichment (6-mer frequency, TF over GST control)
